Compounds without any hit were thinned out: in the full panel of roughly 83,000, 20% have a hit.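 Activity criterion: percent growth below 10, measured after cells in 96-well plates were exposed to a single compound concentration for 48 hours.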 A number with no mark means an inactive call. Activity calls are given as the source filed them.

Common to all, as to experiment: NCI-60 one-dose screen, 48 h (100 = growth as untreated, 0 = no growth, -100 = all killed)
Holding throughout (details): 10 µM unless noted

The test system of assay [1] is HCT-15 colon.
Assay [2] relates to HT29 colon.
In assay [3] the test system is SNB-75 CNS.
Assay [4] concerns SNB-19 CNS.
For assay [5], the system named is U251 CNS.
Assay [6] concerns PC-3 prostate.
The subject of assay [7] is SK-MEL-5 melanoma.
Assay [8] has as its system UACC-62 melanoma.
Assay [9] deals with LOX IMVI melanoma.
Assay [10] deals with SK-MEL-28 melanoma.
For assay [11], the system named is SK-MEL-2 melanoma.
Assay [12] concerns EKVX NSCLC.
For assay [13], the system named is SN12C renal.
Assay [14] concerns UO-31 renal.
Assay [15] concerns TK-10 renal.
Assay [16] has as its system ACHN renal.
The subject of assay [17] is CAKI-1 renal.
The subject of assay [18] is A498 renal.
Assay [19] concerns CCRF-CEM leukemia.
Assay [20] deals with MOLT-4 leukemia.

As for `CCN(CC)CCN1C(=O)c2c(c(C)c3c(oc4cc(OC)ccc43)c2C)C1=O`, the growth is 101% in [1]; 96.8% in assay [2]; 77.2% in [3]; 87.6% in assay [4]; 55.5% in [5]; 92% in assay [6]. In addition, the growth is 95.8% in [7]; 102% in assay [8]; 83.1% in assay [9]; 76.1% in assay [10]; 101% in [11]; 93.5% in assay [12]. Further, the growth in assay [13] was 32.2%; in assay [14] it was -43.7% (active); in assay [15], 100%; in assay [16], 51%; in assay [17] it was 78.2%; in assay [18], 108%. Also, the figures for the growth in assay [19] and in [20] were -10.9% (active) and 61.1%, respectively.

`C1=C2CCCC3=Cc4ccccc4OC23Oc2ccccc21`: the growth is 20.1% in [1]; 5.93% (active) in assay [2]; 23% in assay [3]; 27.4% in assay [4]; 26.5% in assay [5]; 34.7% in assay [6]. Also, the growth was 20% in assay [7]; 14.5% in [8]; 23% in assay [9]; 54.2% in assay [10]; 36% in assay [11]; 57.8% in assay [12]. The growth in [13] is 34.4%; in assay [14] it was 43.3%; in assay [15] it was 55.4%; in assay [16], 47.3%; in [17] it was 27.2%; in [18], 5.61% (active). Besides, the growth in assay [19] is 18.3%; in assay [20] it was 17.5%.

Consider `CSc1nc(CC(C)C)c(C#N)c(=O)n1C`, for which the growth was 46.1% in [1]; 69.7% in [2]; 61% in [3]; 82.1% in [4]; 81.8% in [5]; 62.9% in [6]. Moreover, the growth in [7] is 70.9%; in [8], 53.8%; in assay [9] it was 68.4%; in assay [10], 68.3%; in [11] it was 85.8%; in [12] it was 64.3%. The growth in assay [13] is 29.1%; in assay [14] it was 38.9%; in assay [15], 34.2%; in assay [16], 55.6%; in assay [17] it was 56.8%; in [18], 47%. Also, the growth is 49.2% in [19] and 46.1% in assay [20].

`CC(C)(C)n1cc(-c2ccnc(NCCNS(=O)(=O)c3ccc(Br)cc3)c2)c(-c2cccc(O)c2)n1`: the growth in assay [1] is -0.0275% (active); in [2], -11% (active); in assay [3], 19.4%; in assay [4], 52.3%; in assay [5], 21.7%; in assay [6], 25.4%. In addition, the growth in [7] is -19% (active); in assay [8] it was 49.6%; in [9], 12.7%; in assay [10], 38.5%; in [11], 30.3%; in [12] it was 43.4%. Besides, the growth was 35.7% in assay [13]; 22.7% in assay [14]; 55.6% in assay [15]; 25% in assay [16]; 29.1% in assay [17]; 11.5% in [18]. Also, the growth in [19] was 27.7%; in assay [20], 12.9%.

In the case of `O=C(Nc1ncc(Cc2ccccc2Cl)s1)c1ccc2c(c1)OCCO2`, the growth in assay [1] was 10.4%; in assay [2] it was 6.05% (active); in assay [3], 3.37% (active); in [4] it was 36%; in assay [5], 14.7%; in assay [6], 23.4%. Further, the growth in assay [7] was -25.1% (active); in assay [8], 27.9%; in [9], 23.6%; in assay [10] it was 76.3%; in [11], 39.8%; in [12], 33.8%. The growth in [13] is 30.2%; in assay [14], 51.9%; in assay [15] it was 46.2%; in [16] it was 37.3%; in [17], 20%; in assay [18], -0.0402% (active). For the same compound, the growth was 6.45% (active) in assay [19] and 7.02% (active) in assay [20].

Consider `Oc1ccc(C(c2ccc(O)cc2)c2ccc(Cl)cn2)cc1`, for which the growth was 23.2% in [1]; 47.9% in assay [2]; -32.5% (active) in assay [3]; 71.9% in assay [4]; 97% in assay [5]; -32.2% (active) in assay [6]. Besides, the growth is 96.5% in assay [7]; 39.3% in assay [8]; -42.6% (active) in assay [9]; 112% in assay [10]; 72.7% in assay [11]; 15.8% in assay [12]. Further, the growth in assay [13] was 6.15% (active); in assay [14], 64.8%; in assay [15] it was -3.31% (active); in assay [16] it was 15.7%; in [17], 73.5%; in [18] it was -1.72% (active). Also, the figures for the growth in [19] and in assay [20] were 70.2% and 98.3%, respectively.

For `CC(C)C(=O)Nc1ncc(C(=O)NCCN(Cc2ccccc2)C(=O)c2ccc(S(=O)(=O)Nc3ccccc3)cc2)s1`, the growth in assay [1] is 96.6%; in assay [2], 104%; in assay [3], 78.3%; in assay [4], 97.1%; in assay [5], 97.4%; in assay [6] it was 94.3%. The growth is 90.8% in assay [7]; 89.6% in assay [8]; 104% in [9]; 98.4% in [10]; 97.8% in [11]; 97.6% in assay [12]. Moreover, the growth is 91.4% in assay [13]; 80.2% in assay [14]; 100% in assay [15]; 101% in assay [16]; 92.4% in [17]; 87.7% in [18]. Besides, the values for the growth in assay [19] and in assay [20] were 96.2% and 75.1%, respectively.

Regarding `O=[N+]([O-])c1ccc(Oc2cccc3c(Oc4ccc([N+](=O)[O-])cc4[N+](=O)[O-])cccc23)c([N+](=O)[O-])c1`, the growth is 100% in assay [1]; 97% in assay [2]; 81.6% in [3]; 84.7% in assay [4]; 87% in [5]; 79.7% in [6]. Further, the growth in assay [7] is 86.7%; in assay [8], 76.5%; in [9], 78.4%; in assay [10] it was 110%; in assay [11], 90.4%; in assay [12], 77.7%. Also, the growth in assay [13] was 74.8%; in assay [14], 72.8%; in assay [15] it was 119%; in assay [16] it was 93.4%; in assay [17], 89.2%; in assay [18] it was 108%. Also, the results for the growth in [19] and in assay [20] were 95.7% and 102%, respectively.

These data come from PubChem BioAssay (NCI).
